In PubChem BioAssay (NCATS):
Records with an inconclusive call do not appear. The source made the active and inactive calls. Calls follow the shape of the dose curve; as a rule, active = well fitted curve in the direction sought with a large enough effect; inconclusive = small, poorly fitted or top-dose-only effect, or another doubt; inactive = no such curve, though single readings can be large; an effect the other way counts as inactive or inconclusive.

Columns and labels:
[1] = qHTS of pediatric cancer cell lines to identify multiple opportunities for drug repurposing: Primary screen for TC32 cells (AID 1347089); also: nearly all actives have a fitted effect of over 60% in size; also: potency is read from the fitted curve at half-maximal effect
How it was run: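 In the primary qHTS, MIPE compounds were tested at 11 concentrations (0.78 nM to 46 µM) and NPC compounds at 8 (0.59 nM to 46 µM) on TC32 cells for 48 h. CellTiter-Glo luminescence gave viability.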

[2] = qHTS of pediatric cancer cell lines to identify multiple opportunities for drug repurposing: Primary screen for DAOY cells (AID 1347090); also: nearly all actives have a fitted effect of over 55% in size; also: potency is read from the fitted curve at half-maximal effect
How it was run: (§1)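 Eight- or eleven-point concentration series, 48 h treatment at 37 degrees C in growth media; readout CellTiter-Glo luminescence. Potency and efficacy were taken from the concentration-response curves.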

[3] = qHTS of pediatric cancer cell lines to identify multiple opportunities for drug repurposing: Primary screen for SJ-GBM2 cells (AID 1347091); also: potency is read from the fitted curve at half-maximal effect
How it was run: as §1

[4] = qHTS of pediatric cancer cell lines to identify multiple opportunities for drug repurposing: Primary screen for A673 cells (AID 1347092); also: nearly all actives have a fitted effect of over 45% in size; also: potency is read from the fitted curve at half-maximal effect
How it was run: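 48 h compound exposure, A673, 500-1,000 cells/well, 37 degrees C/5% CO2. MIPE: 11-point, 0.78 nM-46 µM; NPC: 8-point, 0.59 nM-46 µM (final). Readout CellTiter-Glo luminescence after 15 min RT.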

[5] = qHTS of pediatric cancer cell lines to identify multiple opportunities for drug repurposing: Primary screen for BT-37 cells (AID 1347094); also: potency is read from the fitted curve at half-maximal effect
How it was run: (§2)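 Readout: CellTiter-Glo luminescence, 48 h treatment. Controls DMSO (neutral) and bortezomib 2.3 µM final (positive). Potency and efficacy taken from primary-screen concentration-response curves.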

[6] = qHTS of pediatric cancer cell lines to identify multiple opportunities for drug repurposing: Primary screen for NB-EBc1 cells (AID 1347095); also: potency is read from the fitted curve at half-maximal effect
How it was run: as §2

[7] = qHTS of pediatric cancer cell lines to identify multiple opportunities for drug repurposing: Primary screen for U-2 OS cells (AID 1347096); also: nearly all actives have a fitted effect of over 50% in size; also: potency is read from the fitted curve at half-maximal effect
How it was run: (§3)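 Cells (500-1,000/well) in growth media were settled 5 h at 37 degrees C, then given compounds for 48 h. Viability was read as CellTiter-Glo luminescence. Primary runs used MIPE at 11 points (0.78 nM-46 µM) and NPC at 8 points (0.59 nM-46 µM); follow-ups used 11 points.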

[8] = qHTS of pediatric cancer cell lines to identify multiple opportunities for drug repurposing: Primary screen for Saos-2 cells (AID 1347097); also: nearly all actives have a fitted effect of over 40% in size; also: potency is read from the fitted curve at half-maximal effect
How it was run: as §2

[9] = qHTS of pediatric cancer cell lines to identify multiple opportunities for drug repurposing: Primary screen for LAN-5 cells (AID 1347100); also: potency is read from the fitted curve at half-maximal effect
How it was run: as §3

[10] = qHTS of pediatric cancer cell lines to identify multiple opportunities for drug repurposing: Primary screen for BT-12 cells (AID 1347101); also: nearly all actives have a fitted effect of over 25% in size; also: potency is read from the fitted curve at half-maximal effect
How it was run: (§4)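 Cells (500-1,000/well) rested 5 h, then received compounds for 48 h; metabolically active cells were measured by CellTiter-Glo luminescence. Final concentrations spanned up to 46 µM (MIPE, 11-point) or 0.59 nM-46 µM (NPC, 8-point) in primary screens, 11-point in follow-ups.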

[11] = qHTS of pediatric cancer cell lines to identify multiple opportunities for drug repurposing: Primary screen for Rh18 cells (AID 1347102); also: nearly all actives have a fitted effect of over 65% in size; also: potency is read from the fitted curve at half-maximal effect
How it was run: as §3

[12] = qHTS of pediatric cancer cell lines to identify multiple opportunities for drug repurposing: Primary screen for OHS-50 cells (AID 1347103); also: nearly all actives have a fitted effect of over 40% in size; also: potency is read from the fitted curve at half-maximal effect
How it was run: as §4

[13] = qHTS of pediatric cancer cell lines to identify multiple opportunities for drug repurposing: Primary screen for RD cells (AID 1347104); also: nearly all actives have a fitted effect of over 55% in size; also: potency is read from the fitted curve at half-maximal effect
How it was run: as §2

[14] = qHTS of pediatric cancer cell lines to identify multiple opportunities for drug repurposing: Primary screen for MG 63 (6-TG R) cells (AID 1347105); also: nearly all actives have a fitted effect of over 50% in size; also: potency is read from the fitted curve at half-maximal effect
How it was run: as §2

[15] = qHTS of pediatric cancer cell lines to identify multiple opportunities for drug repurposing: Primary screen for Rh30 cells (AID 1347107); also: nearly all actives have a fitted effect of over 75% in size; also: potency is read from the fitted curve at half-maximal effect
How it was run: as §3

[16] = qHTS of pediatric cancer cell lines to identify multiple opportunities for drug repurposing: Primary screen for SK-N-SH cells (AID 1347098); also: nearly all actives have a fitted effect of over 65% in size; also: potency is read from the fitted curve at half-maximal effect
How it was run: as §4

[17] = qHTS of pediatric cancer cell lines to identify multiple opportunities for drug repurposing: Primary screen for NB1643 cells (AID 1347099); also: nearly all actives have a fitted effect of over 50% in size; also: potency is read from the fitted curve at half-maximal effect
How it was run: as §2

[18] = qHTS of pediatric cancer cell lines to identify multiple opportunities for drug repurposing: Primary screen for control Hh wild type fibroblast cells (AID 1347106);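 also: series mostly up to about 46 µM; a drop in luminescence marks cytotoxicity and a rise apparent proliferation; nearly all actives have a fitted effect of over 55% in size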
How it was run: as §3

[19] = qHTS of pediatric cancer cell lines to identify multiple opportunities for drug repurposing: Primary screen for SK-N-MC cells (AID 1347093); also: potency is read from the fitted curve at half-maximal effect
How it was run: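 Metabolically active cells were quantified by ATP-dependent luminescence (CellTiter-Glo, 15 min at room temperature) following 48 h treatment. Cells had been plated at 500-1,000 per well and settled for 5 h beforehand.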

Measured: Potency

Nc1ncnc2ccccc12
active: [2] 18.7 µM | [4] 23.5 µM
not listed: [16] | [17] | [18] | [19]
inactive: all other assays above

CO[C@H]1C=CC=C(C)C(=O)NC2=CC(=O)C(NCCN(C)C)=C(C[C@@H](C)C[C@H](OC)[C@@H](O)[C@@H](C)C=C(C)[C@@H]1OC(N)=O)C2=O
active: [1] 0.262 µM | [2] 3.72 µM | [3] 0.0526 µM | [5] 0.385 µM | [6] 0.118 µM | [7] 0.935 µM | [8] 2.35 µM | [16] 0.271 µM | [9] 0.132 µM | [10] 4.85 µM | [11] 0.132 µM | [12] 0.385 µM | [13] 0.0526 µM | [14] 18.7 µM | [15] 5.9 µM

COc1ncc(-c2ccc3nccc(-c4ccnnc4)c3c2)cc1NS(=O)(=O)c1ccc(F)cc1F
inactive: [18]
active: [1] 0.0026 µM | [2] 4.69 µM | [3] 0.001 µM | [4] 0.0743 µM | [5] 0.0611 µM | [6] 0.001 µM | [7] 7.43 µM | [16] 1.52 µM | [17] 0.0662 µM | [9] 0.105 µM | [11] 0.0372 µM | [12] 0.001 µM | [13] 0.372 µM | [15] 1.48 µM

C=C1C(=O)OC(CCCCCCCC)C1C(=O)O (configuration not stated)
active: [3] 20.9 µM
not listed: [6] | [8] | [11] | [16] | [19]
inactive: all other assays above

CN(C)c1cc(NC(=O)CNC(C)(C)C)c(O)c2c1C[C@@H]1C[C@H]3[C@H](N(C)C)C(=O)C(C(N)=O)=C(O)[C@@]3(O)C(=O)C1=C2O
not listed: [4] | [9] | [19]
inactive: all other assays above

CS(=O)c1ccc(-c2nc(-c3ccc(F)cc3)c(-c3ccncc3)[nH]2)cc1 (configuration not stated)
inactive: [1] | [2] | [7] | [11] | [14] | [18]
active: [3] 42.9 µM | [4] 34 µM | [5] 17.7 µM | [8] 10.8 µM | [10] 44.4 µM | [12] 44.4 µM | [13] 42.9 µM

O=C(NC1CCOCC1)c1ccc(-c2cc(-c3cn[nH]c3-c3ccccn3)ccn2)cc1
not listed: [4]
inactive: all other assays above

C=C1C(=O)[C@@]23C(CC[C@@H]1[C@H]2O)[C@@]12CO[C@]3(O)[C@@H](O)[C@@H]1C(C)(C)CC[C@@H]2O (some centres not stated)
inactive: [18]
active: [1] 16.5 µM | [2] 2.35 µM | [3] 8.33 µM | [19] 1.66 µM | [5] 27.3 µM | [6] 2.09 µM | [7] 14.8 µM | [8] 4.69 µM | [16] 15.2 µM | [17] 1.48 µM | [9] 1.66 µM | [10] 3.43 µM | [11] 9.35 µM | [12] 9.68 µM | [13] 9.35 µM | [14] 4.69 µM | [15] 7.43 µM

COc1ccc(-c2coc3cc(O)cc(O)c3c2=O)cc1
active: [19] 10.5 µM | [16] 24.1 µM
not listed: [4] | [8] | [11] | [12] | [15] | [17]
inactive: all other assays above
